Screening data: PubChem BioAssay, National Center for Advancing Translational Sciences (NCATS)
NS1 inh = blocks influenza NS1 protein function; Potency, µM (doses to about 46.1 µM), without a hit: top-dose activity, positive = more growth; actives 0.4% (n = 270,000); calls by dose curve; further: actives are rising curves; nearly all actives have a fitted effect of over 50% in size
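OD600 was taken as the measure of yeast growth restored by compound in an NS1-expressing S. cerevisiae strain. Cells had been washed out of glucose medium and diluted 1:100 into galactose -URA medium, pH 6.0.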
Sm TGR inh = blocks Schistosoma mansoni thioredoxin glutathione reductase. purified TGR, DTNB reduction, TNB absorbance 405 nm. Potency, µM (highest dose often 114 µM), inactives show top-dose activity change, negative = inhibition, hits mostly inhibitors. actives 3% (n = 360,000). AID 485364; further: on the % scale 0 is the no-effect control and ±100 the full control effect; nearly all actives have a fitted effect of over 60% in size
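First, TGR (20 nM dispensed) and NADPH were mixed with compound. Second, a 15 min room-temperature incubation followed. Third, further NADPH and then DTNB were added to start the reaction. Finally, TNB absorbance was monitored kinetically.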
TbPYK inhibitor = T. brucei pyruvate kinase inhibition | Q57TT1 | TbPYK enzyme, Kinase-Glo Plus ATP luminescence, 45 min | Potency, µM (top dose mostly 76.8 µM), for inactives: top-dose activity, negative = inhibition, usual class: inhibitors | actives 0.12% (n = 410,000) | AID 624173; further: on the % scale 0 is the no-effect control and ±100 the full control effect; nearly all actives have a fitted effect of over 50% in size
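Enzyme and substrate buffer are dispensed first and compound is pin-transferred. ADP at 130 uM final then starts the reaction, which runs 45 min at room temperature. Detection reagent is added for 10 min before luminescence is imaged.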
SARS PLP yeast = blocks SARS-CoV papain-like protease in a yeast assay; S. cerevisiae expressing SARS-CoV PLpro, growth rescue; Potency, µM (top dose mostly 32.9 µM), without a hit: top-dose activity, positive = growth rescue, usual class: activators; actives 0.19% (n = 330,000); AID 485353; calls by dose curve; further: 0% is about no effect; nearly all actives have a fitted effect of over 55% in size
RE007 growth inh = less growth of the S. pombe RE007 Vpr strain; S. pombe RE007 Vpr strain, BacTiter-Glo ATP luminescence, 24 h; Potency, µM (doses to about 92.2 µM), for inactives: top-dose activity change, negative = less growth, hits mostly inhibitors; actives 0.21% (n = 360,000); active means well fitted falling curve with a large enough effect; inconclusive means small, poorly fitted or top-dose-only effect; inactive means no such curve, though single readings can be large or run the other way; further: on the % scale 0 is the no-effect control and ±100 the full control effect; nearly all actives have a fitted effect of over 50% in size
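Fission yeast strain RE007, carrying one chromosomally integrated HIV-1 vpr copy, was seeded at OD 0.01 in PMG+AL medium with 23 nL pinned compound. After 24 h at 30 °C and 99% humidity, viability was read by BacTiter-Glo luminescence.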
LmPK inhibitor = inhibitors of Leishmania mexicana pyruvate kinase; Potency, µM (doses to about 57.5 µM), for inactives: top-dose activity change, negative = inhibition, actives largely listed as inhibitors; purified LmPK, Kinase-Glo ATP luminescence, 1 h; Q27686; actives 0.37% (n = 290,000); further: on the % scale 0 is the no-effect control and ±100 the full control effect
Target sequence (Q27686 whole entry, looked up): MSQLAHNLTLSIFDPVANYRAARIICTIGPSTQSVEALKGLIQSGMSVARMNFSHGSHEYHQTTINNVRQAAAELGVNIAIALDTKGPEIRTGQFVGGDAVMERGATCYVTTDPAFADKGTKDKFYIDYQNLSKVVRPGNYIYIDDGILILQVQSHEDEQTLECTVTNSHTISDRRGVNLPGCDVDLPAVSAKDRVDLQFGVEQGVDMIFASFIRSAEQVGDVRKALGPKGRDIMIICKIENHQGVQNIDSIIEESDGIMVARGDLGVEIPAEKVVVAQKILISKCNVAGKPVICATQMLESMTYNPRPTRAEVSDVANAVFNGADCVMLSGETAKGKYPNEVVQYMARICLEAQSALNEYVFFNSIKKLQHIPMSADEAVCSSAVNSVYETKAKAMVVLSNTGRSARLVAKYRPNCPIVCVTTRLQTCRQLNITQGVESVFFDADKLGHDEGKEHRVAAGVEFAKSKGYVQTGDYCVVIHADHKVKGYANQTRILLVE
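Purified LmPK (0.1 nM) converted ADP (0.1 mM) to ATP with PEP (0.5 mM) in imidazole buffer pH 7.2 with KCl and MgCl2, 1 h at room temperature. ATP was read by Kinase-Glo luminescence; data normalized to uninhibited and no-enzyme controls.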
* hit, by the source's call; ? = inconclusive; · = not tested or not shown; [ ] = another dose, or the depositor's remark. Most compounds without a hit are left out; they make up all but 3.3% or so of the library. Unless noted, the call rests on the fitted dose curve; in most records, active means well fitted curve in the direction sought with a large enough effect; inconclusive means small, poorly fitted or top-dose-only effect, or another doubt; inactive means no such curve, though single readings can be large; an effect the other way counts as inactive or inconclusive. Potency means the concentration at half of the fitted maximal effect.

SMILES | NS1 inh | Sm TGR inh | TbPYK inhibitor | SARS PLP yeast | RE007 growth inh | LmPK inhibitor
Cc1ccc(/C=C/C(=O)NC2CCCCCCC2)o1 | -45% | 2.5µM* | 7.9µM* | -75% | -91% | -7%
COc1cc(-c2nc(S(=O)(=O)c3ccc(C)cc3)c(N3CCOCC3)o2)cc(OC)c1OC | 2% | ? | 5% | -10% | 39% | 1%
O=C1NC(=O)C(=Cc2ccc(Sc3ccccc3)o2)C(=O)N1 | -14% | 50µM* | 40µM* | 1% | 0% | ?
Cc1ccc(NC(=O)CSc2nnc(CSc3nc(C)cc(C)n3)n2Cc2ccco2)c(C)c1 | -4% | 50µM* | -10% | 1% | -15% | 1%
O=C1NC(=Nc2cccc(O)c2)S/C1=C\c1cccnc1 | 10% | 8.9µM* | 5% | 0% | 5% | 4%
COc1ccc(-c2noc(N3CCC(C(=O)N4CCN(c5cccc(OC)c5)CC4)CC3)n2)cc1 | · | -2% | -5% | · | · | ·
COc1ccccc1NC(=O)c1sc2ncn(Cc3ccccc3Cl)c(=O)c2c1C | · | 12% | -2% | · | · | ·
O=C(Nc1nc(-c2ccc([N+](=O)[O-])cc2)cs1)c1c(F)cccc1F | 13% | -1% | -6% | 0% | 1% | 0%
N=C(N)n1cccn1 | · | · | -2% | · | · | ·
COC(=O)CCCC1=CC2=C(c3ccccc3)C(=O)C(C)(OC(=O)C3CCCC3)C(=O)C2=CN1Cc1ccc2c(c1)OCO2 (stereo not drawn) | 3% | 18µM* | -1% | 2% | -7% | -5%[11.5 µM]
O=c1c(O[C@@H]2O[C@H](CO)[C@H](O)[C@H](O)[C@H]2O)c(-c2ccc(O)c(O)c2)oc2cc(O)cc(O)c12 | · | 18% | · | · | · | 18%
COc1ccc(C(=O)Nc2cc(OC)cc(OC)c2)cc1 | -18% | 7% | -5% | -3% | -10% | 14µM*
Cc1ccc(S(=O)(=O)N(C)C)cc1-n1c(SCC(=O)Nc2ccccc2)nc2ccccc2c1=O | ? | -5% | 0% | -5% | -5% | 5%
Cc1ccc(OC(C)C(=O)Nc2nonc2-c2ccc(Br)cc2)cc1C (stereo not drawn) | · | 0% | 0% | · | · | ·
COC(=O)CCC(=O)OC1(C)C(=O)C=C2C=C(C3CC3)N(Cc3ccco3)C=C2C1=O (stereo not drawn) | -14% | 32µM* | -1% | -4% | 0% | -4%[11.5 µM]
CN[C@H]1C[C@@H](N)[C@H](O)[C@@H](O[C@@H]2O[C@H](CO)[C@H](O)[C@@H]3O[C@]4(O[C@@H]23)O[C@H]([C@@H](N)CO)[C@H](O)[C@@H](O)[C@H]4O)[C@@H]1O | · | · | 6% | · | · | ·
COc1cccc(N2C(=O)C(CC(=O)Nc3ccc(Cl)cc3)N(Cc3ccc4c(c3)OCO4)C2=O)c1 (stereo not drawn) | · | -2% | -1% | · | · | ·
CC1=NOC(=O)/C1=C\c1ccc(-c2ccc(Cl)c(C(=O)O)c2)o1 | · | -31% | -14% | 0% | 7% | -15%
CC(C)Cc1nn2c(=O)cc(COC(=O)c3ccc(NC(=O)C4CCCCC4)cc3)nc2s1 | · | -2% | -4% | · | · | ·
O=C1CCCC2=C1C(c1ccc(O)c(O)c1)c1c(ccc3ncccc13)N2 (stereo not drawn) | · | ? | 18µM* | 1% | -2% | 3%
Cc1ccc(-n2nc(CO)c(C(=O)NCCc3ccccc3)n2)cc1C | · | -10% | 1% | · | · | ·
COc1ccc(-n2cc3c(c2-c2cccc(Br)c2)c(=O)n(C)c(=O)n3C)cc1OC | · | -9% | -10% | · | · | ·
Cc1ccc(N(C)C(=O)C2CCN(S(=O)(=O)c3cn(C)cn3)CC2)cc1 | · | 1% | 0% | · | · | ·
Cc1[nH]n(-c2ccc([N+](=O)[O-])cc2)c(=O)c1C=NCCN1CCN(C(=O)c2ccc(F)cc2)CC1 | 2% | -26% | 3% | -6% | -11% | -21%
Cc1ccc(C(=O)O/N=C(\N)c2ccccn2)cc1 | -26% | 1% | ? | -24% | ? | 14µM*
SMILES | NS1 inh | Sm TGR inh | TbPYK inhibitor | SARS PLP yeast | RE007 growth inh | LmPK inhibitor
CCn1nc(-c2ccccc2)nc2c(=O)n(C)c(=O)nc1-2 | -67% | ? | -5% | -97% | 25µM* | 1%
Fc1ccc(Nc2nc(SCc3cccc(F)c3)nc3ccccc23)cc1 | · | 9% | -2% | · | · | ·
c1ccc(C2=Nc3ccccc3OC2)cc1 | -34% | 50µM* | -3% | -31% | ? | ?
O=S(=O)(c1ccc(NC(=S)Nc2ccccc2)cc1)N1CCOCC1 | 15% | 45µM* | 12% | 3% | 5% | 3%
CCC(=O)OCCNc1cc(Sc2nc3ccccc3[nH]2)c2nonc2c1[N+](=O)[O-] | 1% | 0.56µM* | -11% | -8% | -8% | 5%
CCN(c1cc(C)cc(C)c1)S(=O)(=O)c1nnc(NC(=O)c2cccc(F)c2)s1 | · | -5% | -4% | · | · | ·
COc1ccccc1NC(=S)N(CCCN1CCOCC1)Cc1cccs1 | · | 9% | -1% | 3% | -9% | 1%
O=P(O)(O)OC[C@@H](O)CO | · | · | 0% | · | · | ·
Cc1ccc2c(c1)=C/C(=C\c1c(O)[nH]c(=S)[nH]c1=O)C(=O)N=2 | -4% | 13µM* | · | 6% | · | 9%
CCOc1ccccc1NS(=O)(=O)c1c(C)nc2sccn2c1=O | · | 0% | 2% | · | · | ·
COc1cc(-c2nc3nc[nH]n3c2Nc2ccc(C(C)C)cc2)ccc1O | · | 14µM* | 3% | · | · | ·
Cn1c(=O)c2c(-c3ccccc3)n3c4ccccc4nc(-c4ccccc4)c3c2n(C)c1=O | · | 4% | 0% | · | · | ·
O=C(Nc1nnc(SCc2ccc(Cl)cc2)s1)c1ccco1 | -19% | 2% | ? | 2% | -28% | 4%
COc1cc(-c2cc(OC)c3c(C)oc(C)c3c(=O)c2)ccc1OC(=O)c1ccccc1F | · | -1% | ? | · | · | ·
S=C(Nc1cccc(Cl)c1)Nc1cccc2cnccc12 | -29% | 25µM* | -24% | -74% | -35% | 5%
COc1ccc(-c2cn3nc(N4CCCC(C(=O)Nc5ccccc5OC)C4)sc3n2)cc1 (stereo not drawn) | · | 3% | 4%[15.4 µM] | · | · | ·
COC(=O)CCCC1=CC2=CC(=O)C(C)(OC(=O)c3cccs3)C(=O)C2=CN1Cc1ccccc1 (stereo not drawn) | ? | -3% | 1% | 4% | -14% | -2%[11.5 µM]
Cc1nn(C)c2c1c(C(F)(F)F)cc(=O)n2C(C)C(=O)NCc1ccccc1 (stereo not drawn) | · | 1% | 1% | · | · | ·
Cc1cc(C)c2[nH]c(=O)c(C(c3nnnn3CC3CCCO3)N3CCC(C)CC3)cc2c1 (stereo not drawn) | -20% | 14µM* | -14% | -6% | 2% | 5%
O=S(=O)(c1ccccc1)c1nc(-c2ccccc2)oc1N1CCCC1 | 9% | -23% | -14% | 0% | -6% | 1%
Cc1ccc(NC(=O)N2CCC(NC(=O)c3cccc(C)c3)CC2)cc1 | 2% | ? | 0% | -4% | 8% | -6%
COc1nc(NCCC2=CCCCC2)nc(OC)n1 | -33% | 13% | 8% | -9% | 17% | -2%
Cc1ccc(-c2csc(NC(=O)c3cccc(N4C(=O)CCC4=O)c3)n2)o1 | -9% | 8.9µM* | -19% | 27% | -2% | 2%
CCOC(=O)c1sc(N2C(=O)C(O)=C(C(=O)c3ccco3)C2c2ccc(C)o2)nc1C (stereo not drawn) | 14% | 7.9µM* | 0% | -2% | -12% | 6%
